In PubChem BioAssay (Tox21):
Inconclusive results are not listed. Active and inactive are the calls of the source. Unless noted, the call rests on the fitted dose curve; in most records, active means well fitted curve in the direction sought with a large enough effect in the repeat runs; inconclusive means weak or mixed curves; inactive means no such curve, though single readings can be large; an effect the other way counts as inactive or inconclusive.

Key:
[1] = qHTS assay to identify small molecule agonists of the RXR signaling pathway - cell viability counter screen (AID 1159529); further: nearly all actives have a fitted effect of over 50% in size; further: potency means the concentration at half of the fitted maximal effect;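 on activity change, negative = cytotoxicity: HEK 293T cells carrying an RXR-alpha UAS beta-lactamase reporter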
Summary of the method: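 RXR-alpha-UAS-bla HEK 293T cells in medium with 2% charcoal-stripped FBS were preincubated 5 hr, then exposed to compounds for 16 hr at 37 C. Viability was read as CellTiter-Glo luminescence after 30 min at room temperature.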

[2] = qHTS assay to identify small molecule antagonists of the retinoic acid receptor (RAR) signaling pathway (AID 1159552; further: nearly all actives have a fitted effect of over 50% in size; further: potency means the concentration at half of the fitted maximal effect)
Summary of the method: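 RARE-luc C3RL4 cells; cpds + 1 uM (final) retinol, 6 hr, 37 C/5% CO2; luciferase reagent, 30 min RT, luminescence readout. Inhibitors of retinol-driven signal scored.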

[3] = qHTS assay to identify small molecule agonists of the constitutive androstane receptor (CAR) signaling pathway - cell viability counter screen (AID 1224836); further: nearly all actives have a fitted effect of over 45% in size
Summary of the method: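 HepG2 cells stably carrying hCAR and a CYP2B6-2.2kb reporter were plated 4 h, then given compounds at 15 concentrations plus PK11195 (final 0.75 uM). After 23 h at 37 C, viability was read by CellTiter-Fluor fluorescence.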

[4] = target: Nuclear receptor subfamily 1 group I member 3 (Homo sapiens) (UniProt Q14994); test: qHTS assay to identify small molecule agonists of the constitutive androstane receptor (CAR) signaling pathway (AID 1224839); further: nearly all actives have a fitted effect of over 15% in size; further: potency means the concentration at half of the fitted maximal effect;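 on activation: HepG2 cells stably carrying human CAR and a CYP2B6 luciferase reporter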
Summary of the method: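 HepG2 cells stably expressing hCAR and a CYP2B6-2.2kb luciferase reporter were treated with compounds at 15 concentrations plus 0.75 uM PK11195 (final) for 24 h at 37 C; luminescence was read after ONE-Glo addition.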

[5] = qHTS assay to identify small molecule antagonists of the estrogen related receptor signaling pathway with the pleiotropic PPARgamma coactivator (PGC) from Tox21 10K library - cell viability counter screen (AID 1224840; active means well fitted cell-killing curve with a large enough effect in the repeat runs, not every such curve was filed as active; further: nearly all actives have a fitted effect of over 40% in size)
Summary of the method: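 Compounds in DMSO, alongside positive and negative controls, were pinned onto PGC/ERR cells (2,000 per well). Exposure lasted 17.5 hours at 37 C, followed by a 30-minute CellTiter-Fluor incubation and fluorescence reading.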

[6] = qHTS assay to identify small molecule antagonists of the retinoid acid receptor (RAR) signaling pathway - cell viability counter screen (AID 1159551); further: nearly all actives have a fitted effect of over 35% in size
Summary of the method: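 Following overnight attachment, C3RL4 reporter cells received DMSO-dissolved compounds and then retinol (1 uM final). Six hours later at 37 C, ATP content was measured by CellTiter-Glo luminescence.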

[7] = qHTS assay to identify small molecule agonists of the retinoic acid receptor (RAR) signaling pathway (AID 1159553); conditions: C3RL4 RARE luciferase reporter, agonist, 6 h; activation: at 73.3 µM (top of the series) unless noted; further: potency means the concentration at half of the fitted maximal effect
Summary of the method: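 Cell line C3RL4, RARE luciferase reporter. Treatment: compounds in DMSO, 6 hr, 37 C, 5% CO2, after overnight plating. Detection: luminescence, 30 min RT after reagent.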

[8] = qHTS assay to identify small molecule antagonists of the estrogen related receptor (ERR) signaling pathway from Tox21 library - cell viability counter screen (AID 1224834); further: nearly all actives have a fitted effect of over 30% in size; further: potency means the concentration at half of the fitted maximal effect
Summary of the method: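 Viability readout (CellTiter-Fluor fluorescence, 30 min at 37 C) multiplexed with the ERR assay; cells treated 17.5 h at 37 C with compounds delivered in DMSO.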

[9] = qHTS assay to identify small molecule antagonists of the constitutive androstane receptor (CAR) signaling pathway - cell viability counter screen (AID 1224837); further: nearly all actives have a fitted effect of over 45% in size
Summary of the method: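 Fluorescence from CellTiter-Fluor served as the viability signal. Human hepatoma HepG2 cells stably bearing hCAR and CYP2B6-2.2kb received compound plus CITCO (50 nM final) for 23 hr.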

[10] = qHTS assay to identify small molecule antagonists of the estrogen related receptor signaling pathway with the pleiotropic PPARgamma coactivator (PGC) from Tox21 10K library (AID 1224841; call rule not given here; further: actives are mostly falling curves and most rising ones were filed inactive; nearly all actives have a fitted effect of over 50% in size; further: potency means the concentration at half of the fitted maximal effect)
Summary of the method: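 Compound exposure ran 18 hours at 37 C in PGC/ERR cells (2,000/well) that had first rested 6 hours in a 37 C/5% CO2 incubator. Luciferase activity was then detected with One-Glo after a 30-minute room-temperature step.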

[11] = qHTS assay to identify small molecule agonists of the estrogen related receptor signaling pathway with the pleiotropic PPARgamma coactivator (PGC) from Tox21 10K library (AID 1224842); further: nearly all actives have a fitted effect of over 15% in size; further: potency means the concentration at half of the fitted maximal effect
Summary of the method: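 Luminescence from One-Glo (30 min, room temperature) measured after PGC/ERR cells had 18 h at 37 C with pinned compound (23 nL in DMSO). Cells had been seeded at 2,000 per well and pre-incubated 6 h.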

[12] = target: Luciferin 4-monooxygenase (Photinus pyralis) (UniProt P08659); test: qHTS assay to identify small molecule inhibitors of firefly luciferase (AID 1224835); further: nearly all actives have a fitted effect of over 25% in size; further: potency means the concentration at half of the fitted maximal effect
Summary of the method: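 Inhibition of purified Photinus luciferase is measured by luminescence. Substrate levels (D-luciferin, ATP) sit at their KM values. Each compound is tested in a concentration series.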

[13] = target: Nuclear receptor subfamily 1 group I member 3 (Homo sapiens) (UniProt Q14994); test: qHTS assay to identify small molecule antagonists of the constitutive androstane receptor (CAR) signaling pathway (AID 1224838); further: nearly all actives have a fitted effect of over 40% in size
Summary of the method: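 Quantitative HTS in double-stable HepG2-CYP2B6-hCAR cells. After 4 h plating, cells get compound (15 concentrations) and CITCO at 50 nM final, incubate 24 h at 37 C, then ONE-Glo luminescence is read.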

[14] = target: Thyrotropin receptor (Homo sapiens) (UniProt P16473); test: qHTS assay to identify small molecule agonists of the thyroid stimulating hormone receptor (TSHR) signaling pathway (AID 1224843; calls by dose curve; further: nearly all actives have a fitted effect of over 45% in size)
Summary of the method: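 HEK293 cells stably bearing the thyrotropin receptor were plated at 800 cells/well and challenged with compound (30 min, RT). Accumulated cAMP was quantified via cAMP-d2 competing for cryptate-tagged antibody.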

[15] = qHTS assay to identify small molecule agonists of the hypoxia (HIF-1) signaling pathway - cell viability counter screen (AID 1224844; calls by dose curve; further: nearly all actives have a fitted effect of over 50% in size)
Summary of the method: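 Luminescent ATP content (CellTiter-Glo, 30 min, room temperature) served as the viability measure in HRE-bla ME-180 cells exposed to compounds for 17 hrs in low-serum medium (0.5% dialyzed FBS).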

[16] = qHTS assay to identify small molecule antagonists of the estrogen related receptor (ERR) signaling pathway - cell viability counter screen (AID 1224818);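 further: viability measured after 17.5 h of compound exposure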
Summary of the method: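 Here, ERR cells are plated at 2,000 cells per well, allowed 6 h to attach, and treated with compounds in DMSO for 17.5 h at 37 C. CellTiter-Fluor is then added and fluorescence read after 30 min.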

[17] = qHTS assay to identify small molecule antagonists of the estrogen related receptor (ERR) signaling pathway (AID 1224819)
Summary of the method: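 LOPAC library screened for antagonism as reduced One-Glo luminescence in ERR reporter cells (2,000/well). Compounds were added after 6 h pre-incubation and left 18 h at 37C; reading followed a 30 min room-temperature reagent step.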

[18] = qHTS assay to identify small molecule agonists of the estrogen related receptor (ERR) signaling pathway (AID 1224820)
Summary of the method: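 Quantitative HTS of the LOPAC library used NTP ERR reporter cells treated 18 h at 37 C. Signal is luminescence after One-Glo addition and a 30 min room-temperature incubation.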

[19] = tested on: estrogen-related receptor alpha (ERRalpha) with PGC-1alpha coactivator, human; test: qHTS assay to identify small molecule antagonists of the estrogen related receptor signaling pathway with the pleiotropic PPARgamma coactivator (PGC) (AID 1224821; calls by dose curve)
Summary of the method: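 Quantitative HTS for antagonism: PGC/ERR cells received compounds after 6 h attachment and were incubated 18 h at 37 C, with luminescence (One-Glo) as the endpoint.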

[20] = qHTS assay to identify small molecule agonists of the estrogen related receptor signaling pathway with the pleiotropic PPARgamma coactivator (PGC) (AID 1224823)
Summary of the method: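 Cell-based luciferase assay in the NTP-supplied PGC/ERR line, 2,000 cells/well; 18 h compound exposure at 37 C, luminescence after One-Glo.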
On the % scale 0 is the no-effect control and ±100 the full control effect.

Sequence of Thyrotropin receptor (Homo sapiens) (P16473 whole entry, looked up): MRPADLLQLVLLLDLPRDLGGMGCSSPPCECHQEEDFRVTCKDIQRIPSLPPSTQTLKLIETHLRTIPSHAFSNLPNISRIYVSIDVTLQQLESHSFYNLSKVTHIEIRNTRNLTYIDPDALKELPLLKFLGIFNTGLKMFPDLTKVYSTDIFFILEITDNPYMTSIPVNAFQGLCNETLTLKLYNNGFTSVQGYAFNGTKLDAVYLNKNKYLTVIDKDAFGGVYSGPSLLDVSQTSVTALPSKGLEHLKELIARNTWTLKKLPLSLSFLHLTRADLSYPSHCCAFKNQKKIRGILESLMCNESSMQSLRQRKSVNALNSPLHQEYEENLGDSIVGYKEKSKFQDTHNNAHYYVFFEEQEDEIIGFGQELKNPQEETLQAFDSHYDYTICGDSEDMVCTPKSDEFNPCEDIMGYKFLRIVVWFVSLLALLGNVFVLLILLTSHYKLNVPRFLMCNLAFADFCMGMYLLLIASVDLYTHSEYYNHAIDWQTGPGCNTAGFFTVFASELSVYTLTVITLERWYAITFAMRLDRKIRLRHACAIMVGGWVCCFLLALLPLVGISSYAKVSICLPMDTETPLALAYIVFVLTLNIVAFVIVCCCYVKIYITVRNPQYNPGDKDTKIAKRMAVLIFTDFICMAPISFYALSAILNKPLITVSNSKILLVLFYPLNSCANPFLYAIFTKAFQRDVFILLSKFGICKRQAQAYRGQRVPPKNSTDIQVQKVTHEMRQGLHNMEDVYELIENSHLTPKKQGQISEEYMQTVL
Sequence of Nuclear receptor subfamily 1 group I member 3 (Homo sapiens) (Q14994 whole entry, looked up): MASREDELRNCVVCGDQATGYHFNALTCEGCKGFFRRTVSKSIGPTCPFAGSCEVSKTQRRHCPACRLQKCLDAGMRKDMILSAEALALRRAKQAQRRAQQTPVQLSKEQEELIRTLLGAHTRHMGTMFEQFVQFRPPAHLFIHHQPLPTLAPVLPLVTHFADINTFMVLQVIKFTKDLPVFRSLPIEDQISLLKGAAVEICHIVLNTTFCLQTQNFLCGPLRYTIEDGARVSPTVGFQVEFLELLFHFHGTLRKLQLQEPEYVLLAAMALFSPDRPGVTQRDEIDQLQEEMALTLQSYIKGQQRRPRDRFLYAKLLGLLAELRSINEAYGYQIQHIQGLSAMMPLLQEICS
Sequence of Luciferin 4-monooxygenase (Photinus pyralis) (P08659 whole entry, looked up): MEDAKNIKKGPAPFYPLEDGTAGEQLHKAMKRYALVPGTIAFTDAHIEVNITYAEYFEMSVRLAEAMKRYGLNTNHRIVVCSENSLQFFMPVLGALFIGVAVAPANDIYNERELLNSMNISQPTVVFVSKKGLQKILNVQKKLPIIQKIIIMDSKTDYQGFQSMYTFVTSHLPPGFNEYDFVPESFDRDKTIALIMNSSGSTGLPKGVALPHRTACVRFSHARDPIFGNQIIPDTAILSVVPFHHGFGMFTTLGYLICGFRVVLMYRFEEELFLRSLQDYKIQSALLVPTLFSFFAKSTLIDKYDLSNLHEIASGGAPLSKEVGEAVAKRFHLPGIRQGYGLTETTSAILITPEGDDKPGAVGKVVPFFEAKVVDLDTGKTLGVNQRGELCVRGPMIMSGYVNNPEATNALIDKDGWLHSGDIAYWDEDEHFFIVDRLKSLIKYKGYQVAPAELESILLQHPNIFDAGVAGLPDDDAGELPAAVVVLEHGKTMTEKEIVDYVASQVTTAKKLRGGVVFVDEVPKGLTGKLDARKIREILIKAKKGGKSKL

C/C=C/C=C/COC(=O)C(C)C
active: Potency [2] 27.3 µM
inactive: Potency [1] | Potency [3] | Potency [4] | Potency [5]

OC1CCC(C2CCCCC2)CC1 (centres undefined)
inactive: Potency [6] | Potency [2] | Potency [7] | Potency [8] | Potency [3] | Potency [9] | Potency [5] | Potency [10] | Potency [11]

OC[C@@H](O)[C@@H](O)CO
inactive: Potency [6] | Potency [2] | Potency [7] | Potency [12] | Potency [3] | Potency [9] | Potency [13] | Potency [4] | Potency [5] | Potency [10] | Potency [11] | Potency [14] | Potency [15]

C[C@@H](O)[C@H](N)C(=O)O
inactive: activity change, negative = cytotoxicity [6] -1.86% [at 19 µM] | activity, negative = inhibition [2] 42.8% [at 19 µM] | Potency [7] | viability change, negative = cytotoxic [8] 0.354% [at 19 µM] | activity change, negative = inhibition [12] 1.37% [at 23.6 µM] | viability change, negative = cytotoxic [3] -1.25% [at 19 µM] | activity change, negative = cytotoxicity [9] 9.9% [at 19 µM] | activity, negative = inhibition [13] 17.3% [at 19 µM] | activation [4] -3.11% [at 19 µM] | viability change, negative = cytotoxic [5] 0.388% [at 19 µM] | activity change, negative = cytotoxicity [15] -2.15% [at 15.8 µM]

Cc1cc(C(C)(C)C)cc(C)c1CC1=NCCN1
inactive: Potency [6] | Potency [2] | Potency [7] | outcome [16] | Potency [17] | outcome [18] | Potency [19] | outcome [20] | Potency [12] | Potency [3] | Potency [9] | Potency [13] | Potency [4] | Potency [5] | Potency [10] | Potency [11] | Potency [14] | Potency [15]

NC(=O)c1cccc([N+](=O)[O-])c1
inactive: Potency [6] | Potency [2] | Potency [8] | Potency [12] | Potency [3] | Potency [9] | Potency [5] | Potency [14] | Potency [15]

COc1c(C)c2c(c(O)c1C/C=C(\C)CCC(=O)OCCN1CCOCC1)C(=O)OC2
inactive: Potency [6] | Potency [2] | Potency [7] | Potency [12] | Potency [3] | Potency [9] | Potency [4] | Potency [5] | Potency [10] | Potency [14]
active: Potency [11] 0.237 µM

CCCCCCCCCCCCOCCOCCOCCOCCOCCOCCOCCOCCOCCO
inactive: Potency [12] | Potency [4] | Potency [11]
active: Potency [1] 16.9 µM | Potency [8] 26.6 µM | Potency [10] 5.31 µM

CNC(=O)c1ccccc1Sc1ccc2c(/C=C/c3ccccn3)n[nH]c2c1
inactive: Potency [6] | Potency [2] | Potency [3] | Potency [13] | Potency [14] | Potency [15]
active: Potency [7] 0.188 µM | Potency [12] 0.871 µM | Potency [4] 1.06 µM

COc1cc(/C=C/c2ccccc2)oc(=O)c1
active: Potency [7] 0.564 µM | Potency [12] 7.35 µM | Potency [4] 7.96 µM | Potency [11] 5.64 µM
inactive: Potency [6] | Potency [2] | Potency [3] | Potency [9] | Potency [13] | Potency [5] | Potency [10] | Potency [14] | Potency [15]
